FBPA Giardia inh: qHTS Assay for Inhibitors of Fructose-1,6-bisphosphate Aldolase from Giardia Lamblia | A8B2U2 | purified Giardia FBPA | Potency, µM (series often up to 59.6 µM), for inactives: top-dose activity, negative = inhibition, usual class: inhibitors | hit rate 0.71% among 290,000 | AID 2451, 2010; further: potency means the concentration at half of the fitted maximal effect; on the % scale 0 is the no-effect control and ±100 the full control effect; nearly all actives have a fitted effect of over 55% in size
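40 nM FBPA preincubated 10 min at RT with compound (up to 57.5 uM final), then substrate plus GAPDH/TPI/NAD/arsenate coupling and diaphorase/resazurin added. Fluorescence read after 20 min at RT, 525/598 nm.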
Sm TGR inh: qHTS Assay for the Inhibitors of Schistosoma Mansoni Peroxiredoxins | Schistosoma mansoni thioredoxin glutathione reductase (TGR), Q962Y6 | purified TGR, DTNB reduction, TNB absorbance 405 nm | Potency, µM (top dose mostly 114 µM), without a hit: at the highest dose activity change, negative = inhibition, usual class: inhibitors | hit rate 3% among 360,000 | AID 485364, 2010; further: potency means the concentration at half of the fitted maximal effect; on the % scale 0 is the no-effect control and ±100 the full control effect; nearly all actives have a fitted effect of over 60% in size
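First, TGR (20 nM dispensed) and NADPH were mixed with compound. Second, a 15 min room-temperature incubation followed. Third, further NADPH and then DTNB were added to start the reaction. Finally, TNB absorbance was monitored kinetically.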
Shiga inhibitor: A qHTS for Small Molecule Inhibitors of Shiga Toxin; hit rate 9.2% among 290,000; inhibition, % at 38.7 µM; AID 2315, 2010; Vero cells, Shiga toxin protein synthesis inhibition reporter; in the data active means inhibition mostly above about 28%, no sharp cut-off; inactive means mostly below about 43%; further: 0% is about no effect
LmPK inhibitor: qHTS Assay for Inhibitors of Leishmania Mexicana Pyruvate Kinase (LmPK); purified LmPK, Kinase-Glo ATP luminescence, 1 h; Potency, µM (doses to about 57.5 µM), inactives show at the highest dose activity change, negative = inhibition, most hits filed as inhibitors; hit rate 0.37% among 290,000; further: potency means the concentration at half of the fitted maximal effect; on the % scale 0 is the no-effect control and ±100 the full control effect
Target sequence (Q27686 whole entry, looked up): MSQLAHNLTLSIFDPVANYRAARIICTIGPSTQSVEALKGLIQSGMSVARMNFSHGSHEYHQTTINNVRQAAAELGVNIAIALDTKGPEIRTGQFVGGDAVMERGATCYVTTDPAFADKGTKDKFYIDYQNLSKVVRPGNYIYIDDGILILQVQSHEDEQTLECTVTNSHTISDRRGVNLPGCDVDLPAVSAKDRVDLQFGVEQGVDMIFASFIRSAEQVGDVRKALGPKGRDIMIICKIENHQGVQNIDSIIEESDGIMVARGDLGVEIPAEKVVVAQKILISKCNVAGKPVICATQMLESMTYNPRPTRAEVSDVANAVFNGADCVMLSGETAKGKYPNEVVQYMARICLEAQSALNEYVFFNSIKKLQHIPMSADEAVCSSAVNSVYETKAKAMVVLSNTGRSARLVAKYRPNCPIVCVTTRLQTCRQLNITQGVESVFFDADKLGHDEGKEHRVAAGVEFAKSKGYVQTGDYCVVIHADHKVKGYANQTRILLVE
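Purified LmPK (0.1 nM) with 0.5 mM PEP and 0.1 mM ADP in imidazole buffer pH 7.2 with MgCl2/KCl, 1 h at room temperature. ATP formed was read by luciferase luminescence and normalized to no-enzyme and uninhibited controls.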
TbPYK inhibitor: qHTS of Trypanosoma Brucei Inhibitors; pyruvate kinase (Trypanosoma brucei), Q57TT1; Potency, µM (top dose mostly 76.8 µM), for the others: top-dose activity, negative = inhibition, actives largely listed as inhibitors; TbPYK enzyme, Kinase-Glo Plus ATP luminescence, 45 min; hit rate 0.12% among 410,000; further: potency means the concentration at half of the fitted maximal effect; on the % scale 0 is the no-effect control and ±100 the full control effect; nearly all actives have a fitted effect of over 50% in size
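TbPYK + substrate in 50 mM TEA pH 7.2, 100 mM KCl, 10 mM MgCl2, 0.05% BSA, 0.01% Tween-20; cpd pinned; ADP 130 uM final; 45 min RT; Kinase-Glo Plus 10 min; luminescence endpoint.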
Cycloheximide cs: Cycloheximide Counterscreen for Small Molecule Inhibitors of Shiga Toxin; hit rate 12% among 300,000; max response, %; cell reporter, cycloheximide protein synthesis inhibition counterscreen; in the data active means max response mostly above about 13%, no sharp cut-off; inactive means mostly below about 14%; further: read at 38.3 µM for the half of the compounds with a filed dose; 0% is about no effect
* marks the source's active call; other numbers are inactive results; i = inactive; ? = inconclusive; . = not tested or not shown; + = active, no number; [ ] = remark or other dose. The entries come from a sample that favours hits as a whole. Unless noted, the call rests on the fitted dose curve; in most records, active means well fitted curve in the direction sought with a large enough effect; inconclusive means small, poorly fitted or top-dose-only effect, or another doubt; inactive means no such curve, though single readings can be large; an effect the other way counts as inactive or inconclusive.

SMILES | FBPA Giardia inh | Sm TGR inh | Shiga inhibitor | LmPK inhibitor | TbPYK inhibitor | Cycloheximide cs
CCOC(=O)c1sc(Nc2ccccc2Cl)nc1C | 5% | 3% | 88* | -5% | 6% | 42*
O=C(Nc1nccs1)c1ccc(COc2c(F)c(F)cc(F)c2F)cc1 | 2% | -3% | 80* | 0% | -14% | 56*
COC(=O)c1sccc1NC(=O)Nc1ccc(C)cc1C | 2% | 5% | -1 | 2% | -2% | 25
CC1=C(C)CC(C(=O)NNC(=O)c2ccccc2)C(C(=O)O)C1 (stereo not drawn) | 0% | 2% | 79* | -8% | -1% | 24*
CC(=O)Nc1ccc(-c2csc(NCc3ccccc3)n2)cc1 | -7% | . | 62* | 5% | 7% | 25*
CCCC[C@]12Cc3ccccc3[C@H](O1)C1=C(O2)C(=O)c2ccccc2C1=O | 21%[12.9 µM] | 1%[22.9 µM] | i | -7%[11.5 µM] | . | -1
O=[N+]([O-])c1cccc(-c2csc(N/N=C/c3cccc(O)c3)n2)c1 | -21% | 7% | 105* | -4% | 3% | 28*
CC(Nc1oc(-c2ccccc2)nc1-c1cccc2ccccc12)c1ccccc1 (stereo not drawn) | -12% | . | . | . | . | .
Cc1cc(Nc2ccccc2F)n2nc(Cc3ccc(Cl)cc3)nc2n1 | . | 0% | . | . | -8% | .
Cc1ccccc1-c1nc(NC(=O)CSc2ncnc3sc4c(c23)CCCC4)ns1 | . | 1% | . | . | 0% | .
CC(C)C1Nc2ccc(S(N)(=O)=O)cc2C2C=CCC21 (stereo not drawn) | -19% | 13µM* | -11 | -9% | -29% | -1
O=S1(=O)c2ccccc2N(Cc2cccc(F)c2)c2ccccc21 | . | -10% | . | . | -2% | .
Cc1cc(C)cc(NC(=O)c2cc(S(=O)(=O)NCc3ccco3)ccc2F)c1 | -6% | ? | 46 | 6% | -9% | 15*
CCN(CC(=O)Nc1c(F)cccc1F)C(=O)CCCc1c[nH]c2ccccc12 | -5% | -21% | -2 | -3% | -1% | 6
O=[N+]([O-])c1cccc(/C([O-])=C(/C(=S)Nc2ccccc2)[n+]2ccccc2)c1 | -20% | -24% | + | -1% | -12% | 80*
CSc1ccccc1C(=O)Nc1ccc2c(c1)OCCO2 | -2% | 3% | 64 | -20% | 4% | 23
COc1ccc(C2C(C(=O)/C=C/c3ccco3)=C(O)C(=O)N2CCN2CCOCC2)cc1OC (stereo not drawn) | ? | 11µM* | -11 | 4%[11.5 µM] | 3% | -5
C=C1CN(C(C(=O)OC)C(C)C)S(=O)(=O)c2ccc(F)cc21 (stereo not drawn) | 0% | . | -6 | . | . | 7
CCc1ccc(Nc2nnc(SCC(=O)N(C)C3CCS(=O)(=O)C3)s2)cc1 (stereo not drawn) | -5% | 0% | 23 | -2% | 3% | 17*
CCOC(=O)/C=C/C(=O)Nc1nccs1 | 8% | 40µM* | 19 | 2% | 5% | 15*
Cc1cccc(-n2c(-c3ccco3)nc3c(cnn3-c3ccc(F)cc3)c2=O)c1 | . | 3% | . | . | -1% | .
C[N+](C)(C)CC(=O)N1CCN(c2ccc3ccccc3n2)CC1 | -21% | -19% | -5 | 2% | -5% | -2
COCc1cc(C)nc(NCCO)c1C#N | 4% | 0% | 31 | 2% | -4% | -3
Cc1cc(NC(=O)CCC2CCCC2)no1 | 2% | 6% | 36 | 0% | 1% | 28*
CCOC(=O)C1(Cc2cccc(F)c2)CCN(C(=O)c2ccoc2C)CC1 | -2% | ? | 10 | 1% | -2% | 12*
CCCSC1=NN2CCCC(=O)N=C2S1 | 5% | 1% | 93* | -6% | -4% | 27*
Fc1ccc2nc3[nH]c4ccccc4c3nc2c1 | -11% | -31% | 62* | -13% | 0% | 44*
COc1ccc(OCc2cc(C(=O)N3C[C@H]4CC[C@H]3C4)no2)c(Cl)c1 | . | -28% | 88* | -6% | -8% | 36*
O=C(CSc1ccccc1C(=O)O)c1ccccc1 | 2% | 0% | 21 | 1% | -2% | 7

Screening data as filed in PubChem.
